Laboratory results published in PubChem BioAssay (Tox21).
“And” between values parts separate entries of the source, which are not always exact repeats. Equal values may be shown once. Records with an inconclusive call do not appear. Some structures have more than one record in an assay (separate samples or runs), and their calls can disagree. The source made the active and inactive calls. Calls follow the shape of the dose curve; as a rule, active = well fitted inhibition curve with a large enough effect in the repeat runs; inconclusive = weak or mixed curves; inactive = no such curve, though single readings can be large or run the other way.

Target: Cytochrome P450 2C9 (Homo sapiens) (UniProt P11712)
Test: Cytochrome P450 Family 2 Subfamily C Member 9 (CYP2C9) small molecule antagonists: luciferase reporter qHTS assay (AID 1671198); also: nearly all actives have a fitted effect of over 50% in size
Settings: P450-Glo CYP2C9 enzyme assay, luciferin luminescence; series mostly up to 115 µM; activity change, negative = inhibition: at the top concentration
Excerpt: U.S. Tox21 Program National Center for Advancing Translational Sciences [NCATS] U.S. Environmental Protection Agency [EPA] National Institutes of Environmental Health Sciences [NIEHS] National Toxicology Program [NTP] U.S. Food and Drug Administration [FDA] Tox21 Assay Overview: Cytochrome P450 (CYP) enzymes are membrane-bound hemeproteins that play a key role in metabolism of drugs and xenobiotics. Evaluation of the effect of chemicals on CYP isozymes is useful to minimize the adverse drug reactions and toxicities in drug development process. Tox21 chemicals were tested for their effect on CYP enzyme activities by using P450-Glo (TM) screening systems (Promega Corporation, Madison, WI). These systems provide a luminescent method containing proluciferin substrates and are converted to luciferin products by CYP isozymes. The luciferin products formed are detected with a luciferin detection reagent, and the amount of light produced is proportional to CYP activity. P450-Glo (TM) CYP2C9 screening system (Catalog. No. V9790) was used to detect the compounds that interfere in CYP2C9 activity.
Tox21 Assay Protocol Summary: Two ul of enzyme-substrate mix was dispensed into medium binding white/solid 1536-well plates (Greiner Bio-One North America Inc., Monroe, NC) using a BioRaptr Flying Reagent Dispenser (FRD, Beckman Coulter, Brea, CA). […] The assay plates were incubated at room temperature for 10 min. Then 2 ul of NADPH regeneration solution was added to each well of the assay plates using an FRD and incubated at 37C for 1 h. The reaction was stopped by adding 4 ul of detection reagent using an FRD and after 20 min incubation at room temperature the luminescence signal was measured using a ViewLux plate reader (Perkin Elmer, Shelton, CT). Data were expressed as relative luminescence units.
% is scaled to controls: 0 for no effect and ±100 for the full control effect; potency is read from the fitted curve at half-maximal effect.

Sequence of Cytochrome P450 2C9 (Homo sapiens) (P11712 whole entry, looked up): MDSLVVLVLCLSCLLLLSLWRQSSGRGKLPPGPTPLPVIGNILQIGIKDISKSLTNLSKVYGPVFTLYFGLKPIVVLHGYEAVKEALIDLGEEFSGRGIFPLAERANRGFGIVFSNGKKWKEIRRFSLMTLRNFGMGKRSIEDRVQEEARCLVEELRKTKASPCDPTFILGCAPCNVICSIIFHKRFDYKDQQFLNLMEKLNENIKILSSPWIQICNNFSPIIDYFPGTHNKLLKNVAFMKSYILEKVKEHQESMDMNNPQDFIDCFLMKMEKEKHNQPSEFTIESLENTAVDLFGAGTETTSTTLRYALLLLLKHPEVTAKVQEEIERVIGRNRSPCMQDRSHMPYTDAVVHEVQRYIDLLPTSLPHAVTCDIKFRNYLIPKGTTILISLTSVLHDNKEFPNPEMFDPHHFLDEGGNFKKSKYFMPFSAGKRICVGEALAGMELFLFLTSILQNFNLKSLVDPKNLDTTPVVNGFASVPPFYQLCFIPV

Row | Structure (SMILES) | Potency | activity change, negative = inhibition
1 | OCC(CO)(CBr)CBr | inactive | –
2 | CC1=C(C)S(=O)(=O)CCS1(=O)=O | – | -14.1% (inactive)
3 | CC1CCC(C(C)C)C(O)C1 (stereo not given) | inactive | –
4 | CCCCCC/C(C=O)=C\c1ccccc1 | 35.6 µM (active) | –
5 | Cc1cccc(O)c1 | inactive | –
6 | CCCCC(CC)CO (stereo not given) | inactive | –
7 | CCCCCC(N)=O | inactive | –
8 | CCCCN(CCCC)CCCC | 89.4 µM (active) | –
9 | FC(F)(F)c1ccc(Cl)c(Cl)c1 | inactive | –
10 | O=C(O)c1ccc(C(=O)O)cc1 | – | -7.7% (inactive)
11 | O=C(OCCOCCOC(=O)c1ccccc1)c1ccccc1 | 8.91 µM (active) and 14.2 µM (active) | –
12 | Cc1cccnc1 | inactive | –
13 | O=C(O)c1ccc2c(c1)C(=O)OC2=O | inactive | –
14 | O=C1CCC(N2C(=O)c3ccccc3C2=O)C(=O)N1 (stereo not given) | – | -9.03% [at 53 µM] (inactive)
15 | O=c1[nH]nnc2ccccc12 | inactive | –
16 | CCCCOC(=O)COc1ccc(Cl)cc1Cl | 36 µM (active) and 35.6 µM (active) | –
17 | CCCC(C)=O | – | -9.19% (inactive)
18 | Cc1ccc(S(N)(=O)=O)cc1 | – | 1.7% (inactive)
19 | CC(C)(N)CO | inactive | –
20 | C=C(C)C(=O)O[C@H]1C[C@@H]2CC[C@@]1(C)C2(C)C | – | -6.94% (inactive)

Row | Structure (SMILES) | Potency | activity change, negative = inhibition
21 | OCCOCCOCCO | inactive | –
22 | O=C(O)CCCC[C@@H]1SC[C@@H]2NC(=O)N[C@@H]21 | inactive | –
23 | C#CCN(C)Cc1ccccc1 | inactive | –
24 | COS(C)(=O)=O | inactive | –
25 | CCOC(=O)NNc1nncc2ccccc12 | inactive | –
26 | CC1=CCC2CC1C2(C)C (stereo not given) | inactive | –
27 | O=C(O)CC(C(=O)O)C(CC(=O)O)C(=O)O (stereo not given) | – | -7.81% (inactive)
28 | CCCCCCCCCCCCCCCO | 40.3 µM (active) | –
29 | COc1cc(Cc2cnc(N)nc2N)cc(OC)c1OC | – | -8.46% [at 53 µM] (inactive)
30 | C/C=C1/CC2C=CC1C2 (stereo not given) | inactive and 39.9 µM (active) | –
31 | COc1ccc(Nc2ccccc2)c(C)c1 | – | -1.97% (inactive)
32 | O=P(OC(CCl)CCl)(OC(CCl)CCl)OC(CCl)CCl | 35.4 µM (active) and 35.6 µM (active) | –
33 | CCCCCCCCCCCCOCCO | 39.9 µM (active) | –
34 | O=C(CC(C(=O)OC1CCCCC1)S(=O)(=O)O)OC1CCCCC1 (stereo not given) | 40.1 µM (active) and 35.1 µM (active) | –
35 | CCCCC(CC)COC(=O)C(C#N)=C(c1ccccc1)c1ccccc1 (stereo not given) | 2.83 µM (active) and 3.09 µM (active) | –
36 | CC(C)CC(=O)CC(C)C | – | -19.2% (inactive)
37 | O=S1(=O)CC=CC1 | inactive | –
38 | O=c1[nH]c(=O)n([C@H]2CCCO2)cc1F | inactive | –
39 | O=[N+]([O-])c1ccc(/C=C/c2ccc([N+](=O)[O-])cc2S(=O)(=O)O)c(S(=O)(=O)O)c1 | 31.7 µM (active) and 39.9 µM (active) | –
40 | CCCCCCCCCCCCCCO | – | -13.6% (inactive)
